Screens (PubChem BioAssay)
Only some compounds are listed: those with a hit (about 3.8% of all), similar ones and a draw of the others.
PfHsp90 set2 – growth inhibition of yeast expressing Plasmodium Hsp90; S. cerevisiae expressing PfHsp90, BacTiter-Glo ATP, 48 h; yeast lacking PDR1 and PDR3 efflux regulators; inhibition, % at 9.4 µM; hit rate 0.32% among 310,000;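 active = every replicate shows inhibition above about 80%, whatever the replicate mean, limit read from the data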;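 note: 0% = DMSO neutral controls and 100% = 20 µM radicicol positive controls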
tim23-1 inh – inhibits growth of tim23-1 mutant yeast. S. cerevisiae tim23-1 growth, BacTiter-Glo luminescence, 24 h. inhibition, % at 20 µM. hit rate 1.3% among 330,000. AID 463212;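 active = growth inhibition of the mutant yeast at or above 50%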;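 note: temperature-sensitive mutant grown at 25 °C; plate controls were DMSO-treated mutant yeast for no effect and medium wells lacking yeast for full effect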
B2AR ag – human beta-2 adrenergic receptor agonism by FAP; P07550; Am2.2-beta2AR cells, FAP receptor internalization, flow cytometry; response, % (concentration not given with the values); hit rate 0.43% among 340,000;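 active = response above a set limit, near 3 SD of response in nonfluorescent compounds, cut at about 42% in these data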
Target sequence (P07550 whole entry, looked up): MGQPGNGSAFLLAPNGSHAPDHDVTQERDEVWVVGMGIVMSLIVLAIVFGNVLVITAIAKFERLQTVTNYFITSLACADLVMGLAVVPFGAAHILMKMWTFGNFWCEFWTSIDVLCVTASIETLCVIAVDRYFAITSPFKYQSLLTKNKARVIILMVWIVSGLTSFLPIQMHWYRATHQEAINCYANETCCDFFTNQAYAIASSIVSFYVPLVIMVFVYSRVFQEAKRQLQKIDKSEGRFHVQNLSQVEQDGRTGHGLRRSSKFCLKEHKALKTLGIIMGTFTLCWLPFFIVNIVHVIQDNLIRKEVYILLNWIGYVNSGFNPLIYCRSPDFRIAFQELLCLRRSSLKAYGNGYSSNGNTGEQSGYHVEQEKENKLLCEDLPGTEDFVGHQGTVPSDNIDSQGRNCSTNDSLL
TIM10 inh – TIM10 yeast growth inhibition; inhibition, % at 10 µM; hit rate 1.4% among 330,000; S. cerevisiae TIM10 strain growth, BacTiter-Glo luminescence, 24 h;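 active = inhibition of 40% or more at the single tested concentration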;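 note: wild-type TIM10 isogenic control strain grown at permissive 25 °C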
tim10-1 inh – growth inhibitors of tim10-1 mutant yeast; S. cerevisiae tim10-1 ts strain growth, BacTiter-Glo, 24 h; inhibition, % at 20 µM; hit rate 2.2% among 330,000; AID 463190;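 active = inhibition of at least 40%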;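 note: mutant grown at 25 °C; 0% = DMSO wells with yeast and 100% = wells holding no yeast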
tim10-1 confirm – tim10-1 yeast growth inhibition, confirmed; shares compounds with tim10-1 inh; S. cerevisiae tim10-1 ts strain growth, BacTiter-Glo, 24 h; inhibition, % at 20 µM; hit rate 56% among 7,400;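 active = inhibition of yeast growth at or above a set limit in either of two repeat tests at 20 µM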;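 note: tim10-1 mutant grown at permissive 25 °C to find synthetic lethal compounds; 0% = DMSO yeast wells and 100% = medium wells without yeast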
Starred values were filed as active, the others as inactive.

`COc1ccc(C(c2c(C)[nH]n(-c3ccccc3)c2=O)c2c(C)[nH]n(-c3ccccc3)c2=O)cc1OC` gave PfHsp90 set2 9.0, tim23-1 inh 35.7, B2AR ag 2.0, TIM10 inh 21.5 and tim10-1 inh 37.5.
COc1cc(C(=O)O[C@H]2C/C(C)=C/CC[C@]3(C)O[C@@H]3C(O)C2C(C)C)cc(OC)c1OC (stereo not given in full) was read as PfHsp90 set2 -8.8, tim23-1 inh 27.7, B2AR ag 7.4, TIM10 inh 20.4 and tim10-1 inh 29.2.
`COc1ccc(-c2nc3cc(NC(=O)c4ccc5c(c4)OCO5)ccc3o2)cc1` gave PfHsp90 set2 -18.3, tim23-1 inh -5.4, B2AR ag 4.3, TIM10 inh -5.4 and tim10-1 inh 6.8.
Screening COc1ccc(S(=O)(=O)N2CCOCC2)cc1NC(=O)COc1ccc(C)cc1 returned tim23-1 inh 18.3, B2AR ag 3.7, TIM10 inh 7.4 and tim10-1 inh 5.5.
`CCOc1cc(S(=O)(=O)N2CCCCCC2)ccc1F` gave PfHsp90 set2 1.0, tim23-1 inh 28.5, B2AR ag -9.8, TIM10 inh 2.8 and tim10-1 inh 12.7.
Screening Cc1nc2cc(NS(=O)(=O)c3c(C)c(C)cc(C)c3C)ccc2s1 returned PfHsp90 set2 10.6, tim23-1 inh 28.7, B2AR ag -8.1, TIM10 inh 30.1, tim10-1 inh 41.9* and tim10-1 confirm 32.9*.
O=C(O)C1=C(C(=O)O)C2C=CC1C2 was read as PfHsp90 set2 12.6 and B2AR ag -3.5.
`COc1ccc(S(=O)(=O)N2CCCCC2)cc1NC(=O)c1cccc(S(=O)(=O)N2CC(C)OC(C)C2)c1` (stereo not given) gave PfHsp90 set2 5.0 and B2AR ag 2.2.
CCc1ccc([C@@H]2CC=C(C(=O)O)[C@H](c3ccccc3F)N2S(=O)(=O)c2ccc(C)cc2)cc1 was read as PfHsp90 set2 -16.6, tim23-1 inh -0.9, B2AR ag -8.8, TIM10 inh -12.6, tim10-1 inh 41.3* and tim10-1 confirm 10.6.
Screening CCCCOc1ccc(S(=O)(=O)NNC(=O)C2Cc3c(ccc4ccccc34)O2)cc1 (stereo not given) returned tim23-1 inh 35.4, B2AR ag -2.3, TIM10 inh 18.5, tim10-1 inh 45.2* and tim10-1 confirm 24.6.
For O=[N+]([O-])c1ccc2oc(C(O)c3cccc(Cl)c3)cc2c1 (stereo not given) the results were PfHsp90 set2 -23.1, tim23-1 inh 47.3, B2AR ag -6.7, TIM10 inh 22.3, tim10-1 inh 43.8* and tim10-1 confirm 43.0*.
CCc1ccc(N(CC(=O)NCc2ccco2)C(=O)CCC(=O)Nc2nccs2)cc1 was read as PfHsp90 set2 -10.4, tim23-1 inh -0.7, B2AR ag -4.8, TIM10 inh 6.6 and tim10-1 inh -13.9.
`Cc1cc(=O)n2nc(N3CCC(C(=O)NCC(C)c4ccccc4)CC3)sc2n1` (stereo not given) gave PfHsp90 set2 -11.9, tim23-1 inh -1.2, B2AR ag -8.0, TIM10 inh -2.9 and tim10-1 inh 12.9.
CCOc1ccc(-n2cc(C(=O)Nc3cccc(OC)c3)c3cc(OC)c(OC)cc3c2=O)cc1 was read as PfHsp90 set2 -17.5, tim23-1 inh 22.6, B2AR ag 4.6, TIM10 inh 12.3, tim10-1 inh 41.8* and tim10-1 confirm 35.9*.
Screening CCN(CC)c1nc(-c2cccc(OC)c2O)nc2ccccc12 returned PfHsp90 set2 -36.3, tim23-1 inh 26.5, B2AR ag 3.2, TIM10 inh 28.8, tim10-1 inh 46.6* and tim10-1 confirm 36.2*.
Screening Cc1ccc(S(=O)(=O)c2nc(S(C)(=O)=O)sc2N2CCC(C)CC2)cc1 returned PfHsp90 set2 -8.4, tim23-1 inh 46.6, B2AR ag -3.0, TIM10 inh 24.9, tim10-1 inh 46.3* and tim10-1 confirm 18.4.
CCOC(=O)c1c(SCCN2CCCCC2)n(-c2ccccc2)c(=S)n(-c2ccccc2)c1=O was read as PfHsp90 set2 13.7 and B2AR ag 29.8.
For CCOC(=O)CCc1c(C)n(CC)c2cc(-c3ccccc3OC)nn2c1=O the results were PfHsp90 set2 21.6, tim23-1 inh 20.9, B2AR ag 12.1, TIM10 inh 32.1, tim10-1 inh 41.7* and tim10-1 confirm 24.9.
`N/C(=N\OC(=O)c1cccs1)c1cccc([N+](=O)[O-])c1` gave PfHsp90 set2 -3.7, tim23-1 inh 12.2, B2AR ag -10.4, TIM10 inh 12.6, tim10-1 inh 46.9* and tim10-1 confirm 39.0*.
For O=C(Nc1nc(-c2nc3ccccc3s2)cs1)c1ccco1 the results were PfHsp90 set2 -39.3, tim23-1 inh -11.6, B2AR ag -5.1, TIM10 inh -35.2 and tim10-1 inh -6.4.
CN(C)CCCN(C(=O)c1ccc2c(c1)CCCC2)c1nc2cc3c(cc2s1)OCO3 was read as PfHsp90 set2 18.2, tim23-1 inh 16.9, B2AR ag 13.3, TIM10 inh 17.1, tim10-1 inh 41.5* and tim10-1 confirm 24.9.
`Cc1cc(NS(=O)(=O)c2ccccc2)c([N+](=O)[O-])cc1C` gave PfHsp90 set2 -1.9, tim23-1 inh 43.8, B2AR ag -6.5, TIM10 inh 25.4, tim10-1 inh 41.3* and tim10-1 confirm 24.9.
For Cc1ccc(C(=O)Nc2scc(-c3ccccc3)c2C(=O)O)o1 the results were tim23-1 inh 4.5, B2AR ag -5.6, TIM10 inh 18.4 and tim10-1 inh 5.9.
Screening O=C(CN1CCN(S(=O)(=O)c2ccccc2)CC1)Nc1ccc([N+](=O)[O-])cc1 returned PfHsp90 set2 -1.2, tim23-1 inh 25.2, B2AR ag 2.5, TIM10 inh 12.6, tim10-1 inh 47.4* and tim10-1 confirm 31.5*.
CN(C)c1ccc(C(=O)c2ccc(O)cc2O)cc1 was read as PfHsp90 set2 -10.2, tim23-1 inh 49.4, B2AR ag 0.7, TIM10 inh 20.2, tim10-1 inh 40.9* and tim10-1 confirm 26.6.
For Nc1o[nH]c(=O)c1C1CCCCC1 the results were PfHsp90 set2 0.7 and B2AR ag 10.2.
O=C(N=Nc1ccc(NOC(=O)c2ccccc2Br)cc1)c1ccccc1O was read as tim23-1 inh 44.1, TIM10 inh 19.9, tim10-1 inh 49.6* and tim10-1 confirm 37.0*.
CCSc1nnc2ccc(-c3ccc(C)cc3)nn12 was read as PfHsp90 set2 -13.6, tim23-1 inh 38.4, B2AR ag -6.2, TIM10 inh -5.3, tim10-1 inh 45.4* and tim10-1 confirm 24.3.
O=C(O)c1ccc(-c2nc(-c3ccccc3)c(-c3ccccc3)[nH]2)cc1 was read as PfHsp90 set2 -21.1, tim23-1 inh -12.0, B2AR ag 8.2, TIM10 inh -4.4 and tim10-1 inh -5.0.
For Cc1ccc(CNCc2cc3c(C(C)(C)C)nn(-c4ccccc4)c3[nH]c2=O)cc1 the results were tim23-1 inh 45.7, B2AR ag 12.2, TIM10 inh 23.9, tim10-1 inh 49.7* and tim10-1 confirm 38.7*.
Screening O=S(=O)(NCCSCc1ccc(Cl)cc1Cl)c1ccc2c(c1)OCCO2 returned PfHsp90 set2 -26.0, tim23-1 inh 27.6, B2AR ag 4.5, TIM10 inh 19.1, tim10-1 inh 45.0* and tim10-1 confirm 33.5*.
Brc1ccc(N=Nc2ccc3ccccc3n2)cc1 was read as PfHsp90 set2 -20.5, tim23-1 inh 26.5, B2AR ag 18.7, TIM10 inh 19.0, tim10-1 inh 40.1* and tim10-1 confirm 25.9.
